B2AR arrestin: agonists driving beta-arrestin recruitment to human beta2-adrenergic receptor | P07550 | beta-arrestin recruitment to beta2AR, cell-based reporter | 0.02% of 330,000 active | Potency, µM (doses to about 46.1 µM), for the others: at the top dose activation, usual class: activators;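 note: potency is the fitted concentration of half-maximal effect; 0% = DMSO controls and full agonism = EC100 isoproterenol or metaproterenol; nearly all actives have a fitted effect of over 65% in size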
Target sequence (P07550 whole entry, looked up): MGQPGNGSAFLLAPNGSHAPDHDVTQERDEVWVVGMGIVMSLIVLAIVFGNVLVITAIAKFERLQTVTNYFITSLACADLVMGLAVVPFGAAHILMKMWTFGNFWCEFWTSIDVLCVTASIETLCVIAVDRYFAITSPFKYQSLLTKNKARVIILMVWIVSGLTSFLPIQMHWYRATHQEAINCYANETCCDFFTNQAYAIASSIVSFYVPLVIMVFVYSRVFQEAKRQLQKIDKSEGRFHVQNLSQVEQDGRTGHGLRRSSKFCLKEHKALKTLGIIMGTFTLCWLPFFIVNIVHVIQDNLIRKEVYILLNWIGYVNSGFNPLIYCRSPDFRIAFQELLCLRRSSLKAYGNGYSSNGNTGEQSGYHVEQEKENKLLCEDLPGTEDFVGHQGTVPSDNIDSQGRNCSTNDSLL
IDH1 R132H inh: inhibitors of human mutant IDH1 R132H; O75874; Potency, µM (series often up to 76.6 µM), for inactives: at the highest dose activity change, negative = inhibition, hits mostly inhibitors; AID 602179; 0.093% of 390,000 active; IDH1-R132H enzyme, NADPH consumption, diaphorase/resazurin fluorescence; note: potency is the fitted concentration of half-maximal effect; % is set by controls: 0 for no effect and ±100 for the full control effect; nearly all actives have a fitted effect of over 65% in size
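IDH1-R132H (0.5 ug/mL dispensed) in pH 7.5 Tris buffer was preincubated 30 min with compound, then given a substrate mix of 0.016 mM NADPH and 2 mM alpha-KG for 80 min at room temperature; remaining NADPH was read by diaphorase/resazurin fluorescence.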
D3 ag: D3 dopamine receptor (human) agonism; D3R DiscoveRx beta-arrestin cells, luminescence, 90 min; P35462; max activation, %; AID 652048; 0.58% of 410,000 active; in the data active = max activation above about 30%; note: 0% is about no effect
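Agonist-mode cell screen: cells plated at 1500/well and incubated overnight at 37 °C, then exposed to library compounds for 90 min at 37 °C. Detection reagent was added for 30–60 min at room temperature, and luminescence was read.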
D3 antag: D3 dopamine receptor (human) antagonism | D3R cells, DiscoveRx beta-arrestin luminescence, antagonist mode; hits give low values | max response, negative = inhibition, % | 2.5% of 360,000 active | P35462 | AID 652054; in the data active = max response below about -50%; inconclusive = no clear call, values can overlap the other calls; note: % is set by controls: 0 for no effect and ±100 for the full control effect
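Cells plated overnight at 1500 cells/well, then exposed to library compounds with dopamine controls for 90 minutes at 37 degrees C. DiscoveRx reagent added for 30–60 minutes at room temperature; luminescence read, quantitative HTS format.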
Integrin act MD: activators of alpha7 integrin expression for muscular dystrophy; alpha7betagal myoblasts, beta-gal FDG fluorescence, 48 h; Potency, µM (top dose mostly 38.3 µM), for inactives: top-dose activation, usual class: activators; 0.064% of 350,000 active; AID 624291;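 note: potency is the fitted concentration of half-maximal effect; 100% = response of the positive control SU9516; nearly all actives have a fitted effect of over 60% in size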
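Alpha7betagal+/- myoblasts (passage 13) were plated 16-24 hr, then exposed to compounds (1:260 dilution of DMSO stock) for 48 hours at 37C. After MPER lysis, β-galactosidase reporter activity was read as FDG fluorescence (ex 480/em 540) after 30 minutes.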
Resorufin autofl: counter-screen for mutant IDH1 inhibitors: fluorescence interference; shares compounds with IDH1 R132H inh; Resorufin detection reagent fluorescence interference, cell-free; inhibition of signal, % at 51.2 µM; 750 tested, under 10 active; AID 623980;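 note: 0% = wells with normal resorufin and full inhibition = wells lacking resorufin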
IDH1 WT: wild-type IDH1 (human) inhibition counterscreen. shares compounds with IDH1 R132H inh. WT IDH1 enzyme, NADPH diaphorase/resazurin fluorescence. Potency, µM (doses to about 115 µM), without a hit: at the highest dose activity change, negative = inhibition, actives largely listed as inhibitors. 9% of 750 active. AID 623995;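 note: potency is the fitted concentration of half-maximal effect; 0% = full WT IDH1 enzyme control and full inhibition = no enzyme wells; nearly all actives have a fitted effect of over 55% in size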
IDH1 R132H conf: confirmation of human mutant IDH1 inhibitors; shares compounds with IDH1 R132H inh; IDH1 R132H enzyme, NADPH diaphorase/resazurin fluorescence; Potency, µM (doses to about 76.6 µM), for inactives: at the highest dose activity change, negative = inhibition, hits mostly inhibitors; 83% of 750 active; AID 624002; note: potency is the fitted concentration of half-maximal effect; nearly all actives have a fitted effect of over 50% in size
The depositor's hits bear a star; ? = inconclusive; . = not tested or not shown. An excerpt weighted towards active compounds, which were near 2.9% of everything screened. Unless noted, calls come from the whole dose curve; as a rule, active = well fitted curve in the direction sought with a large enough effect; inconclusive = small, poorly fitted or top-dose-only effect, or another doubt; inactive = no such curve, though single readings can be large; an effect the other way counts as inactive or inconclusive.

SMILES	B2AR arrestin	IDH1 R132H inh	D3 ag	D3 antag	Integrin act MD	others
O=c1c2ccccc2nc(/C=C/c2cccnc2)n1Cc1ccccc1	-1.2%	41.4µM*	-11.5	3.5	-56.7%	Resorufin autofl=4.5;IDH1 WT=44.7µM*;IDH1 R132H conf=25.1µM*
COC(=O)C1=C(c2ccc(OCc3ccccc3)cc2)C[C@@H]2CC[C@H]1N2C(=O)NCCCc1ccccc1	-3.8%	-7.1%	-9.4	-50.8*	29.1%
CN1CCN=C(c2ccccc2)c2cc(Cl)ccc21	.	.	-1.4	.	.
CC(NCc1ccc(Cl)cc1)C(O)c1ccccc1 (stereo not drawn)	-0.5%	-6.1%	-20.8	-104.9*	2.5%
CC(C)(C)CC(C)(C)c1ccc(O)cc1	.	.	7.4	.	.
CC(C)c1ccc2c(c1)C(N1CCNCC1)Cc1ccc(F)cc1S2 (stereo not drawn)	.	2.9%	-10.1	-62.9*	-59.2%
CC(NCc1ccc(Cl)cc1Cl)C(O)c1ccccc1 (stereo not drawn)	-0.2%	6.0%	-32.7	-56.4*	32.6%
O=C1C(I)=CC(=C(c2cc(I)c(O)c(I)c2)c2ccccc2C(=O)O)C=C1I	.	.	13.9	.	.
O=C1SC(Cc2ccccc2)C(=O)N1c1ccccc1 (stereo not drawn)	5.7%	3.8%	5.8	-9.0	7.94µM*
COc1ccc2c3c1O[C@H]1[C@@H](O)C=C[C@H]4[C@@H](C2)N(C)CC[C@@]341	.	.	-4.4	.	.
O=C(N/N=C/c1c(O)n(C2CCCCC2)c(=S)[nH]c1=O)c1ccccc1O	0.2%	?	-2.2	10.1	-26.6%	Resorufin autofl=8.6;IDH1 WT=-4.7%;IDH1 R132H conf=44.7µM*
COc1cc(CNCCc2c[nH]c3ccccc23)cc(OC)c1	-0.6%	2.9%	-38.4	-68.5*	?
COC(=O)C(O)(c1ccc(NC(=O)c2cccs2)cc1)C(F)(F)F (stereo not drawn)	0.0%	17.3%	-15.9	-62.0*	-12.5%
COc1cc(CNCCc2c[nH]c3ccccc23)cc(OC)c1OC	.	3.4%	-0.7	2.6	-29.4%
O=C(Cn1nc(-c2ccc(Cl)cc2)ccc1=O)N1CCC2(CC1)OCCO2	0.3%	2.9%	1.8	-3.6	11.2µM*
CCC1(c2cnc[nH]2)Cc2ccccc2C1	.	.	-16.5	.	.
C[C@]12CC[C@@H]3c4ccc(OC(=O)N(CCCl)CCCl)cc4CC[C@H]3[C@@H]1CC[C@@H]2OP(=O)(O)O	.	.	-7.9	.	.
c1ccc2c(N3CCNCC3)cccc2c1	.	11.1%	-91.6	0.0	.
CCOc1ccc(CNCCc2ccc3c(c2)OCO3)cc1	0.0%	-0.9%	-5.0	-86.4*	-0.7%
C#CC(C)(O)CC (stereo not drawn)	.	.	-2.1	.	.
COC(=O)C1=C(c2ccc(OCc3ccccc3)cc2)C[C@@H]2CC[C@H]1N2C(=O)NCc1ccc(OC)c(OC)c1	18.4µM*	-3.9%	-2.6	-12.9	-8.6%
CC(=O)OC1(c2ccccc2)CCN(CCc2ccccc2)CC1	.	.	-10.6	.	.
c1ccc2c(CCNCc3ccc4c(c3)OCO4)c[nH]c2c1	-0.2%	1.8%	-1.8	-68.2*	-28.1%
CN1C(=O)[C@@H](NC(=O)c2cc3ccccc3[nH]2)N=C(c2ccccc2)c2ccccc21	.	.	7.6	.	.
COC(=O)C(O)(c1ccc(NC(=O)c2ccccc2)cc1)C(F)(F)F (stereo not drawn)	-0.8%	-2.9%	-0.7	6.4	4.7%
Clc1cccc(N2CCNCC2)c1Cl	-0.1%	5.6%	6.8	-56.0*	-17.9%
COc1cc(OC)c(OC)cc1CNC(C)C(O)c1ccccc1 (stereo not drawn)	0.5%	-1.1%	0.5	-66.6*	1.8%
CCc1ccccc1NC(=O)NNS(=O)(=O)c1cc(C)ccc1C	-0.3%	-2.9%	2.0	6.2	27.6%

High-throughput results: PubChem BioAssay, National Center for Advancing Translational Sciences (NCATS)
